Source: PubChem BioAssay (NCATS)
Several values for one entry are separate records, joined by “and”; a condition that tells them apart may be missing. Identical values can stand only once. Inconclusive results are not listed. Activity calls are given as the source filed them. Unless noted, calls come from the whole dose curve; as a rule, active = well fitted curve in the direction sought with a large enough effect; inconclusive = small, poorly fitted or top-dose-only effect, or another doubt; inactive = no such curve, though single readings can be large; an effect the other way counts as inactive or inconclusive.

Columns and labels:
[1] = qHTS Assay for Lipid Storage Modulators (AID 1519; calls by dose curve; for activity change, negative = inhibition: % is set by controls: 0 for no effect and ±100 for the full control effect); settings: Drosophila S3 cells, BODIPY lipid droplet/cell ratio, laser cytometry, cells loaded with oleic acid; for activity change, negative = inhibition: at 57.5 µM (top of the series)
In short: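 Cells seeded at 5,000 per well were treated with compounds over a concentration series and loaded with oleic acid (400 uM, as added). Lipid droplet fluorescence (488 nm excitation, 500-530 nm channel) was read by laser-scanning cytometry and normalized to 20 uM Triacsin C.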

[2] = Confirmatory screen GU Rhodamine qHTS for Zika virus inhibitors qHTS (AID 1347157); settings: purified enzyme assay, Rhodamine110 substrate fluorescence, 15 min; series mostly up to 114 µM; note: nearly all actives have a fitted effect of over 70% in size; note: potency is the fitted concentration of half-maximal effect;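 for activity change, negative = inhibition: plate controls were no-inhibitor wells for no effect and no-enzyme wells for full effect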
In short: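 A qHTS format was used, with compound concentrations ranging up to 114 microM. Each compound was preincubated with 25 nM NS2B-NS3 protease, and the substrate was then added at 1.5 microM. Curves were fitted with a 4-parameter Hill model.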

[3] = ZIKV-mCherry secondary qHTS for Zika virus inhibitors (AID 1347158); settings: Vero cells, ZIKV-mCherry infection imaging, 48-72 h; series mostly up to 49.2 µM; note: top concentration of the series differs between compounds
In short: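 Compounds were tested in Vero monkey kidney cells infected with recombinant mCherry-expressing Zika virus at MOI 1 for 48-72 h at 37 °C. Fixed cells were nuclear-stained and imaged, and infection rate was taken as the fraction of mCherry-positive cells.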

[4] = Confirmatory screen NINDS Rhodamine qHTS for Zika virus inhibitors (AID 1347161); settings: purified enzyme assay, Rhodamine110 substrate fluorescence, 15 min; series mostly up to 114 µM; note: nearly all actives have a fitted effect of over 60% in size; note: potency is the fitted concentration of half-maximal effect;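 for activity change, negative = inhibition: purified Zika NS2B-NS3 protease with linked NS2B cofactor domain and Rhodamine110 peptide substrate; plate controls were no-inhibitor control for no effect and no-enzyme control for full effect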
In short: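 qHTS dose-response: 25 nM linked protease, pH 8.0 Tris/Tween buffer, cpd titration, 15 min RT preinc, 1.5 microM Rhod110 peptide, 15 min reaction (~15% conversion), Ex480/Em540; 4-parameter Hill fit.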

[5] = test system: Zika virus NS2B-NS3 protease (linked); experiment: 384 well plate NINDS AMC confirmatory qHTS for Zika virus inhibitors (AID 1347163); settings: Recombinant NS2B-NS3 protease, Ac-VKTGKR-AMC fluorescence; series mostly up to 1 mM; note: nearly all actives have a fitted effect of over 50% in size; note: potency is the fitted concentration of half-maximal effect;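 for activity change, negative = inhibition: linked protease at 5 30 or 60 nM final depending on run; fluorescence of AMC released from Ac-VKTGKR-AMC peptide cleaved by the protease; top concentration of the series differs between compounds; 0% = no-inhibitor control and -100% = no-enzyme control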
In short: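 Fluorescence at 355/460 nm was read after 25 minutes of cleavage of 30 microM Ac-VKTGKR-AMC at room temperature, in the dark. Before substrate addition, compounds (up to 1 mM final) sat ~15 minutes with 5, 30 or 60 nM linked protease. Signals were normalized to no-enzyme and no-inhibitor wells.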

[6] = test system: Zika virus NS2B-NS3 protease (linked construct); experiment: 384 well plate NINDS Rhodamine confirmatory qHTS for Zika virus inhibitors (AID 1347164); settings: rhodamine-110 peptide substrate fluorescence; series mostly up to 1 mM;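 note: fluorescence from protease cleavage of Ac-LKRR-rhodamine 110 substrate; nearly all actives have a fitted effect of over 65% in size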; note: potency is the fitted concentration of half-maximal effect;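 for activity change, negative = inhibition: top concentration of the series differs between compounds; plate controls were no-inhibitor control for no effect and no-enzyme control for full effect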
In short: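 Fluorescence read at ex 485 nm/em 538 nm, 25 min after adding 10 microM Ac-LKRR-Rd substrate at room temperature in the dark; signal normalized to no-enzyme and no-inhibitor controls. Enzyme final 5, 30 or 60 nM; compounds, ~15 min preincubation.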

[7] = Tertiary RLuc qRT-PCR qHTS assay for Zika virus inhibitors (AID 1347169); settings: infected Vero cells, reporter luminescence, 48-72 h; series mostly up to 1.74 µM; note: top concentration of the series differs between compounds; % is set by controls: 0 for no effect and ±100 for the full control effect; nearly all actives have a fitted effect of over 55% in size
In short: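 Luminescence read-out: live-cell Renilla luciferase substrate applied to infected Vero cells, signal measured after 1-1.5 hrs. Cells had received compound before ZIKV-RLuc (Cambodian strain, MOI 1-2) infection and were incubated 48-72 hrs at 37 degrees C.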

[8] = target: Ubiquitin carboxyl-terminal hydrolase 1 (Homo sapiens) (UniProt O94782); experiment: Inhibitors of USP1/UAF1: Pilot qHTS (AID 504865); settings: purified USP1/UAF1, Ub-rhodamine cleavage fluorescence; series mostly up to 114 µM; note: potency is the fitted concentration of half-maximal effect; nearly all actives have a fitted effect of over 35% in size
Sequence of Ubiquitin carboxyl-terminal hydrolase 1 (Homo sapiens) (O94782 whole entry, looked up): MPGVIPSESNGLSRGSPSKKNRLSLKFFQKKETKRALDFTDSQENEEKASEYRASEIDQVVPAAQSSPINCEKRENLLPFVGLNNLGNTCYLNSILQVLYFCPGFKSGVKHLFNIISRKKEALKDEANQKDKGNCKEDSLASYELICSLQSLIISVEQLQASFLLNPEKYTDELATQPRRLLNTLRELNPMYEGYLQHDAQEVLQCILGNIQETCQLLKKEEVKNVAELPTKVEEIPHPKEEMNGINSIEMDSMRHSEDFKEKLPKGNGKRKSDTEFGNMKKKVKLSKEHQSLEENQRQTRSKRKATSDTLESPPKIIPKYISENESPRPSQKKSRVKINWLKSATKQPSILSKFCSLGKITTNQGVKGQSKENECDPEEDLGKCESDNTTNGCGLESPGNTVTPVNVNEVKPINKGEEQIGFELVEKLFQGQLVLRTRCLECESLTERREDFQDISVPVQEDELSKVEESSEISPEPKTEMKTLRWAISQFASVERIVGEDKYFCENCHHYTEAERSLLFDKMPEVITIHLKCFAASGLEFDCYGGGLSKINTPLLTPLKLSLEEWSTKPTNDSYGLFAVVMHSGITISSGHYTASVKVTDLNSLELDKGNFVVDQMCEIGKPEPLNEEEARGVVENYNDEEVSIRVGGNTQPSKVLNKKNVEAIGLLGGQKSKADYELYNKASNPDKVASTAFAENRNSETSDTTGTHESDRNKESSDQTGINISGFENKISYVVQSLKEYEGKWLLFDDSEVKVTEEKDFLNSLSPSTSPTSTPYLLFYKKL
In short: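 1nM USP1/UAF1 + cpd, 15 min RT; start w/ Ub-Rho 150nM final; kinetic FL 480/540 nm, 6 reads q60 s. Buffer 50mM HEPES pH 7.8, 0.5mM EDTA, 1mM TCEP, 0.01% Tween-20, 0.1 mg/ml BSA.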

[9] = target: Cytochrome P450 3A4 (Homo sapiens) (UniProt P08684); experiment: qHTS Assay for Inhibitors and Substrates of Cytochrome P450 3A4 (AID 884); settings: recombinant CYP3A4, Luciferin-PPXE luminescence; series mostly up to 57.1 µM; note: potency is the fitted concentration of half-maximal effect; nearly all actives have a fitted effect of over 50% in size
Sequence of Cytochrome P450 3A4 (Homo sapiens) (P08684 whole entry, looked up): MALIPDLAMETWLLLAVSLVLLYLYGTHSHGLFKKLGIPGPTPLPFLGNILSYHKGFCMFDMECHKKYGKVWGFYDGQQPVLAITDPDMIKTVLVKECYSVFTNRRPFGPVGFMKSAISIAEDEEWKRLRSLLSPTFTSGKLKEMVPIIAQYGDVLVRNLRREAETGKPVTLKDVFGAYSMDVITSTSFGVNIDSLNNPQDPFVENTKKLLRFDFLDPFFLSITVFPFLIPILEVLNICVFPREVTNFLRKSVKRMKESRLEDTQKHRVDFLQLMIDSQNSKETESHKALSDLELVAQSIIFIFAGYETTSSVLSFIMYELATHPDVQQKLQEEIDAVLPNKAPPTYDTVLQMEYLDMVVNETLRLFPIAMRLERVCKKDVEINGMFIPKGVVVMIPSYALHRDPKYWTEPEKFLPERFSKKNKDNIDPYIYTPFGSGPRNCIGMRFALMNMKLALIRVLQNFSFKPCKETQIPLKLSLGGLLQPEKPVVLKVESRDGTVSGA
In short: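 Luminescent readout of luciferin produced by CYP3A4 (20 nM) dealkylation of Luciferin-PPXE, 25 uM (its KM). NADPH-driven reaction ran 60 min at RT after 10 min compound preincubation; data scaled to 57 uM ketoconazole as 100% inhibition.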

[10] = Confirmation and Secondary Assay for Modulators of Hemoglobin Beta Chain Splicing at IVS2 654 locus (AID 910); settings: HeLa EGFP-654 splicing reporter, GFP fluorescence, 48 h; series mostly up to 46.1 µM;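 note: HeLa cells stably carrying EGFP split by mutant beta-globin IVS2-654 intron; per-well total GFP intensity by laser scanning cytometry after 2-day treatment; % of control where 0% means no effect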
In short: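 Readout: per-well total peak green fluorescence (488 nm ex, 500–520 nm em) from objects 5–250 µm, reflecting correct splicing of an EGFP-654 reporter. Compounds were applied for 2 days at 37 °C to overnight-plated HeLa EGFP-654 cells; controls were DMSO and 500 nM IVS2-654 PNA.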

[11] = Confirmation and Secondary Assay for Modulators of Hemoglobin Beta Chain Splicing at IVS2 705 locus (AID 930); settings: HeLa EGFP-705 splicing reporter, GFP fluorescence, 48 h; series mostly up to 46.1 µM;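 note: HeLa cells stably expressing the EGFP-705 splicing reporter; GFP fluorescence per well restored by corrected splicing of the IVS2-705 intron in EGFP; % of control where 0% means no effect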
In short: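 Assay measures total GFP intensity per well in HeLa EGFP-705 cells after 2 days with compound; mis-splicing normally truncates EGFP, so fluorescence indicates corrected splicing.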

[12] = measured here: cell count channel max response
[13] = measured here: lipid channel max response

Question: Which results are given for O=C(OC1Cc2c(O)cc(O)cc2OC1c1cc(O)c(=O)c2c(O)c(O)cc(C3Oc4cc(O)cc(O)c4CC3OC(=O)c3cc(O)c(O)c(O)c3)c2c1)c1cc(O)c(O)c(O)c1 (stereo not drawn)?
Answer: activity change, negative = inhibition [1]: 15% (inactive); max response [1, 12]: -10.5%; max response [1, 13]: 7.68%; Potency [2]: 5.01 µM (active); Potency [3]: inactive; Potency [4]: 11.2 µM (active); Potency [5]: 2.24 µM (active); Potency [6]: inactive

Question: With CC(C)c1nn2c(=O)cc(COC(=O)c3ccccc3NC(=O)c3cccc(Cl)c3)nc2s1 as the molecule, how does the Potency [2] read?
Answer: The Potency was “inactive”.

Question: What about the Potency [4] of the same molecule?
Answer: Its Potency is “inactive”.

Question: What about the Potency [7] of the same molecule?
Answer: The Potency was “inactive”.

Question: Which results are given for CCOC(=O)c1ccc(CN(Cc2ccccc2C)S(=O)(=O)c2ccc(F)c(C(=O)Nc3cccc(OC)c3)c2)cc1?
Answer: Potency [2]: inactive; Potency [4]: inactive

Question: For COc1ccc2c(c1)Oc1nc(-c3ccc(C)s3)nc(SCC(=O)Nc3cccc(C(=O)O)c3)c1C2, which Potency [2] is on record?
Answer: Its Potency is 5.01 µM (active).

Question: And the Potency [3]?
Answer: The Potency was “inactive”.

Question: And the Potency [4]?
Answer: The Potency was 5.62 µM (active).

Question: What about the Potency [7] of the same molecule?
Answer: The Potency was “inactive”.

Question: Which results are given for COc1ccc(S(=O)(=O)c2c(Nc3ccc(C)cc3)sc(C(=O)c3ccc4c(c3)OCO4)c2N)cc1?
Answer: Potency [2]: inactive; Potency [4]: inactive; Potency [7]: inactive

Question: With Cc1c(C2(c3cc(C(C)C)c(O)c(Br)c3C)OS(=O)(=O)c3ccccc32)cc(C(C)C)c(O)c1Br as the molecule, how does the Potency [2] read?
Answer: Its Potency is 5.01 µM (active).

Question: And the Potency [3]?
Answer: The Potency was “inactive”.

Question: What about the Potency [5] of the same molecule?
Answer: Its Potency is 126 µM (active).

Question: And the Potency [6]?
Answer: The Potency was 17.8 µM (active).

Question: What does the source list for CCOC(=O)c1ccc(N2C(=O)c3n[nH]c(-c4cccs4)c3C2c2ccc(C(C)(C)C)cc2)cc1 (stereo not drawn)?
Answer: Potency [2]: 20 µM (active); Potency [4]: 15.8 µM (active); Potency [5]: inactive

Question: For Cc1ccc(OCC(=O)Nc2ccccc2C(=O)OCc2cc(=O)n3nc(C4CC4)sc3n2)cc1, which Potency [2] is on record?
Answer: The Potency was “inactive”.

Question: What about the Potency [4] of the same molecule?
Answer: Its Potency is “inactive”.

Question: What does the source list for Cc1oc2c(cc(NS(=O)(=O)c3ccc(Br)cc3)c3ccccc32)c1C(=O)OCc1ccccc1?
Answer: Potency [2]: 31.6 µM (active); Potency [3]: inactive; Potency [4]: 39.8 µM (active); Potency [6]: 63.1 µM (active)

Question: For O=C(Nc1cc(C(=O)Nc2ccc(S(=O)(=O)O)cc2S(=O)(=O)O)cc(C(=O)Nc2ccc(S(=O)(=O)O)cc2S(=O)(=O)O)c1)Nc1cc(C(=O)Nc2ccc(S(=O)(=O)O)cc2S(=O)(=O)O)cc(C(=O)Nc2ccc(S(=O)(=O)O)cc2S(=O)(=O)O)c1, which activity change, negative = inhibition [1] is on record?
Answer: The activity change, negative = inhibition was 10.5% (inactive).

Question: And the max response [1, 12]?
Answer: Its max response is -19.5%.

Question: And the max response [1, 13]?
Answer: Its max response is -13.3%.

Question: What about the Potency [8] of the same molecule?
Answer: Its Potency is 1 µM (active).

Question: What about the Potency [2] of the same molecule?
Answer: The Potency was 2.24 µM (active) and 4.47 µM (active).

Question: And the Potency [4]?
Answer: The Potency was 2.24 µM (active) and 2 µM (active).

Question: What about the Potency [5] of the same molecule?
Answer: Its Potency is 8.91 µM (active) and 7.08 µM (active).

Question: And the Potency [6]?
Answer: Its Potency is 3.55 µM (active) and 3.16 µM (active).

Question: And the Potency [7]?
Answer: The Potency was “inactive”.

Question: For O=c1c(O)cc(C2Oc3cc(O)cc(O)c3CC2O)cc2c(C3Oc4cc(O)cc(O)c4CC3O)cc(O)c(O)c12 (stereo not drawn), which Potency [9] is on record?
Answer: The Potency was 15.8 µM (active).

Question: And the outcome [10]?
Answer: The outcome was “inactive”.

Question: What about the outcome [11] of the same molecule?
Answer: Its outcome is “inactive”.

Question: And the activity change, negative = inhibition [1]?
Answer: The activity change, negative = inhibition was 11.1% (inactive).

Question: And the max response [1, 12]?
Answer: The max response was 13.9%.

Question: And the max response [1, 13]?
Answer: Its max response is 27.3%.

Question: And the Potency [8]?
Answer: Its Potency is 35.5 µM (active).

Question: And the Potency [2]?
Answer: The Potency was 12.6 µM (active).

Question: What about the Potency [3] of the same molecule?
Answer: Its Potency is “inactive”.

Question: And the Potency [4]?
Answer: The Potency was 20 µM (active).

Question: And the Potency [5]?
Answer: The Potency was 7.94 µM (active).

Question: What about the Potency [6] of the same molecule?
Answer: Its Potency is “inactive”.

Question: Which Potency [2] does the source give for COc1ccc(NS(=O)(=O)c2ccc3c(c2)[C@H]2C=CC[C@H]2[C@@H](c2ccc(C(=O)O)cc2)N3)cc1 here?
Answer: Its Potency is 20 µM (active).

Question: And the Potency [3]?
Answer: Its Potency is “inactive”.

Question: What about the Potency [5] of the same molecule?
Answer: The Potency was 79.4 µM (active).

Question: And the Potency [6]?
Answer: Its Potency is 20 µM (active).

Question: And the Potency [7]?
Answer: Its Potency is “inactive”.

Question: Which results are given for Cc1ccc(NC(=O)c2ccc3c(O)c(S(=O)(=O)c4ccccc4)c(=O)[nH]c3c2)cc1Cl?
Answer: Potency [2]: 8.91 µM (active); Potency [3]: inactive; Potency [4]: 6.31 µM (active); Potency [5]: 282 µM (active); Potency [6]: 44.7 µM (active); Potency [7]: inactive

Question: With COc1ccc(OC)c(Nc2sc(C(=O)c3ccccc3)c(N)c2S(=O)(=O)c2ccccc2)c1 as the molecule, how does the Potency [2] read?
Answer: Its Potency is “inactive”.

Question: And the Potency [4]?
Answer: The Potency was “inactive”.

Question: What about the Potency [7] of the same molecule?
Answer: Its Potency is “inactive”.

Question: Which Potency [2] does the source give for Cc1ccc(-c2cc(C(F)(F)F)c(C#N)c(SCC(=O)O)n2)cc1 here?
Answer: Its Potency is 44.7 µM (active).

Question: What about the Potency [3] of the same molecule?
Answer: The Potency was “inactive”.

Question: What about the Potency [4] of the same molecule?
Answer: The Potency was 44.7 µM (active).

Question: What about the Potency [5] of the same molecule?
Answer: Its Potency is 141 µM (active).

Question: And the Potency [6]?
Answer: Its Potency is 126 µM (active).

Question: With N#C/C(=C\c1ccc(-c2ccc(Cl)c(C(=O)O)c2)o1)c1nc2ccccc2[nH]1 as the molecule, how does the Potency [2] read?
Answer: Its Potency is 25.1 µM (active).

Question: And the Potency [3]?
Answer: Its Potency is “inactive”.

Question: And the Potency [4]?
Answer: Its Potency is 22.4 µM (active).

Question: What about the Potency [5] of the same molecule?
Answer: Its Potency is 126 µM (active).

Question: And the Potency [7]?
Answer: The Potency was “inactive”.

Question: With O=c1c(-c2cc(O)c(O)c(O)c2)coc2cc(O)c(O)c(O)c12 as the molecule, how does the outcome [10] read?
Answer: The outcome was “inactive”.

Question: And the outcome [11]?
Answer: The outcome was “inactive”.

Question: What about the Potency [2] of the same molecule?
Answer: Its Potency is 22.4 µM (active).

Question: What about the Potency [3] of the same molecule?
Answer: Its Potency is “inactive”.

Question: What about the Potency [4] of the same molecule?
Answer: The Potency was 12.6 µM (active).

Question: What about the Potency [5] of the same molecule?
Answer: The Potency was 316 µM (active).

Question: What about the Potency [6] of the same molecule?
Answer: Its Potency is 126 µM (active).

Question: With CCOC(=O)c1ccc(NC(=O)c2nc(SCc3ccc(F)cc3)ncc2Cl)cc1 as the molecule, how does the Potency [2] read?
Answer: The Potency was “inactive”.

Question: What about the Potency [4] of the same molecule?
Answer: Its Potency is “inactive”.

Question: And the Potency [7]?
Answer: The Potency was “inactive”.
